PMC5540273 (PLoS ONE, 2017)
Several values for one entry are separate records, joined by “and”; a condition that tells them apart may be missing. Identical values can stand only once. Like-named read-outs stand apart in the source and are kept apart here.

Columns and labels:
TLK2 = settings: concentration: 1 μM, replicates: in singlicate, n = 1
TNIK = settings: concentration: 1 μM, replicates: in singlicate, n = 1
TNK1 = settings: concentration: 1 μM, replicates: in singlicate; n = 1
TNK2 = settings: concentration: 1 μM, replicates: in singlicate, n = 1
TNNI3K = settings: concentration: 1 μM, replicates: in singlicate, n = 1
TRKA = system: T1, TRKA; settings: concentration: 1 μM, replicates: in singlicate, n = 1
T1 construct: gene NTRK1

TRKB = settings: concentration: 1 μM, replicates: in singlicate, n = 1
TRKC = system: T2, TRKC; settings: concentration: 1 μM, replicates: in singlicate, n = 1
T2 construct: gene NTRK3

TRPM6 = settings: concentration: 1 μM, replicates: in singlicate; n = 1
TSSK1B = settings: concentration: 1 μM, replicates: in singlicate, n = 1
TSSK3 = settings: concentration: 1 μM, replicates: in singlicate, n = 1
TTK = settings: concentration: 1 μM, replicates: in singlicate, n = 1
TXK = settings: concentration: 1 μM, replicates: in singlicate, n = 1
[1] = system: TYK2(JH1domain-catalytic); settings: concentration: 1 μM, replicates: in singlicate, n = 1
[2] = system: TYK2(JH2domain-pseudokinase); settings: concentration: 1 μM, replicates: in singlicate, n = 1
TYRO3 = settings: concentration: 1 μM, replicates: in singlicate; n = 1
ULK1 = settings: concentration: 1 μM, replicates: in singlicate, n = 1
ULK2 = settings: concentration: 1 μM, replicates: in singlicate, n = 1
ULK3 = settings: concentration: 1 μM, replicates: in singlicate, n = 1
VEGFR2 = system: T3, VEGFR2; settings: concentration: 1 μM, replicates: in singlicate, n = 1
T3 construct: gene KDR
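Note: KINOMEscan kinase panel screen.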

## CCc1nc(-c2cccc(C)c2)c(-c2ccnc(NCc3ccccc3)c2)s1
TLK2
  %Inh: 0%
TNIK
  %Inh: 24%
TNK1
  %Inh: 0%
TNK2
  %Inh: 0%
TNNI3K
  %Inh: 0%
TRKA
  %Inh: 0%
TRKB
  %Inh: 0%
TRKC
  %Inh: 0%
TRPM6
  %Inh: 0%
TSSK1B
  %Inh: 22%
TSSK3
  %Inh: 1%
TTK
  %Inh: 12%
TXK
  %Inh: 0%
[1]
  %Inh: 0%
[2]
  %Inh: 0%
TYRO3
  %Inh: 0%
ULK1
  %Inh: 0%
ULK2
  %Inh: 8%
ULK3
  %Inh: 0%
VEGFR2
  %Inh: 0%

## COc1ccc(Nc2ncc(C#N)c(Nc3ccccc3C(N)=O)n2)cc1N1CCN(C)CC1.Cl [GSK1558669]
TLK2
  %Inh: 99.6%
TNIK
  %Inh: 99.3%
TNK1
  %Inh: 100%
TNK2
  %Inh: 94.8%
TNNI3K
  %Inh: 82%
TRKA
  %Inh: 100%
TRKB
  %Inh: 94.8%
TRKC
  %Inh: 94.6%
TRPM6
  %Inh: 46%
TSSK1B
  %Inh: 89%
TSSK3
  %Inh: 79%
TTK
  %Inh: 99.5%
TXK
  %Inh: 84%
[1]
  %Inh: 99.8%
[2]
  %Inh: 99.7%
TYRO3
  %Inh: 35%
ULK1
  %Inh: 100%
ULK2
  %Inh: 100%
ULK3
  %Inh: 100%
VEGFR2
  %Inh: 100%

## c1ccc(-c2n[nH]cc2-c2ccnc3ccccc23)nc1 [GW271431]
TLK2
  %Inh: 0%
TNIK
  %Inh: 32%
TNK1
  %Inh: 10%
TNK2
  %Inh: 19%
TNNI3K
  %Inh: 12%
TRKA
  %Inh: 35%
TRKB
  %Inh: 0%
TRKC
  %Inh: 0%
TRPM6
  %Inh: 29%
TSSK1B
  %Inh: 11%
TSSK3
  %Inh: 22%
TTK
  %Inh: 4%
TXK
  %Inh: 4%
[1]
  %Inh: 17%
[2]
  %Inh: 10%
TYRO3
  %Inh: 0%
ULK1
  %Inh: 0%
ULK2
  %Inh: 0%
ULK3
  %Inh: 1%
VEGFR2
  %Inh: 12%

## [2H]C([2H])(c1cccc(C(F)(F)F)c1C)n1ccn2c(=O)nc(N3CCOCC3)cc12 [GSK2336394]
TLK2
  %Inh: 0%
TNIK
  %Inh: 0%
TNK1
  %Inh: 4%
TNK2
  %Inh: 7%
TNNI3K
  %Inh: 0%
TRKA
  %Inh: 0%
TRKB
  %Inh: 0%
TRKC
  %Inh: 0%
TRPM6
  %Inh: 53%
TSSK1B
  %Inh: 0%
TSSK3
  %Inh: 14%
TTK
  %Inh: 0%
TXK
  %Inh: 0%
[1]
  %Inh: 71%
[2]
  %Inh: 13%
TYRO3
  %Inh: 0%
ULK1
  %Inh: 0%
ULK2
  %Inh: 0%
ULK3
  %Inh: 8%
VEGFR2
  %Inh: 0%

## O=C1NC(=O)C(N2CCc3ccccc32)=C1c1cccc(Cl)c1 [SB-408010]
TLK2
  %Inh: 0%
TNIK
  %Inh: 0%
TNK1
  %Inh: 0%
TNK2
  %Inh: 0%
TNNI3K
  %Inh: 0%
TRKA
  %Inh: 12%
TRKB
  %Inh: 0%
TRKC
  %Inh: 0%
TRPM6
  %Inh: 21%
TSSK1B
  %Inh: 22%
TSSK3
  %Inh: 0%
TTK
  %Inh: 39%
TXK
  %Inh: 0%
[1]
  %Inh: 4%
[2]
  %Inh: 0%
TYRO3
  %Inh: 0%
ULK1
  %Inh: 0%
ULK2
  %Inh: 0%
ULK3
  %Inh: 14%
VEGFR2
  %Inh: 6%

## COc1ccc(CNC(=O)NC2CCN(c3ccnc(Nc4ccc(OC)cc4)n3)C2)cc1 (stereo not shown) [GSK1379727]
TLK2
  %Inh: 0%
TNIK
  %Inh: 0%
TNK1
  %Inh: 0%
TNK2
  %Inh: 12%
TNNI3K
  %Inh: 0%
TRKA
  %Inh: 0%
TRKB
  %Inh: 0%
TRKC
  %Inh: 47%
TRPM6
  %Inh: 0%
TSSK1B
  %Inh: 13%
TSSK3
  %Inh: 5%
TTK
  %Inh: 18%
TXK
  %Inh: 0%
[1]
  %Inh: 37%
[2]
  %Inh: 46%
TYRO3
  %Inh: 0%
ULK1
  %Inh: 0%
ULK2
  %Inh: 0%
ULK3
  %Inh: 9%
VEGFR2
  %Inh: 0%

## NCCNS(=O)(=O)c1ccc(-c2ccnc3[nH]ccc23)cc1 [GSK977617]
TLK2; 1 µM
  %Inh: 37% and 34%
TNIK; 1 µM
  %Inh: 61% and 55%
TNK1
  %Inh: 0%
TNK2; 1 µM
  %Inh: 4% and 6%
TNNI3K; 1 µM
  %Inh: 13% and 5%
TRKA; 1 µM
  %Inh: 100% and 97.9%
TRKB; 1 µM
  %Inh: 89% and 82%
TRKC; 1 µM
  %Inh: 80% and 63%
TRPM6
  %Inh: 0%
TSSK1B; 1 µM
  %Inh: 56% and 46%
TSSK3; 1 µM
  %Inh: 34% and 22%
TTK; 1 µM
  %Inh: 36% and 30%
TXK; 1 µM
  %Inh: 10% and 0%
[1]; 1 µM
  %Inh: 84% and 79%
[2]; 1 µM
  %Inh: 38% and 30%
TYRO3
  %Inh: 0%
ULK1; 1 µM
  %Inh: 93.8% and 83%
ULK2; 1 µM
  %Inh: 39% and 33%
ULK3; 1 µM
  %Inh: 64% and 35%
VEGFR2; 1 µM
  %Inh: 7% and 24%

## O=C(NCCNc1ccnc(Nc2ccc(F)cc2)n1)c1cc2ccccc2s1 [GSK1379874]
TLK2
  %Inh: 0%
TNIK
  %Inh: 0%
TNK1
  %Inh: 0%
TNK2
  %Inh: 7%
TNNI3K
  %Inh: 0%
TRKA
  %Inh: 0%
TRKB
  %Inh: 4%
TRKC
  %Inh: 38%
TRPM6
  %Inh: 11%
TSSK1B
  %Inh: 0%
TSSK3
  %Inh: 22%
TTK
  %Inh: 0%
TXK
  %Inh: 100%
[1]
  %Inh: 0%
[2]
  %Inh: 21%
TYRO3
  %Inh: 0%
ULK1
  %Inh: 3%
ULK2
  %Inh: 0%
ULK3
  %Inh: 1%
VEGFR2
  %Inh: 0%
